The structures appear in SMILES notation. Calls of active or inactive are those of the source.

Test [1] is described as follows: compound effects on differentiated 3T3-L1 adipocyte viability – cell-based, 3T3-L1 adipocytes, calcein-AM fluorescence, 48 h, basal, profiling panel (AID 1163). Conditions: 3T3-L1 adipocytes viability, higher = more signal.
Test [2] can be described thus: compound effects on hepatocellular carcinoma cell viability – HepG2, calcein-AM fluorescence, 48 h, basal, profiling panel (AID 1164). Conditions: higher = more signal.
Test [3] is described as follows: compound effects on multiple myeloma cell viability – MM1S, calcein-AM fluorescence, 48 h, basal, profiling panel (AID 1165). The conditions noted are these: higher = more signal.
Test [4] can be described thus: calcein-AM signal in unstimulated myeloma cells – cell-based, calcein-AM fluorescence, 48 h, PK04 Diversity Set, profiling panel (AID 1166).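 Also: cells grown under basal conditions without added stimulus.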 The conditions noted are these: RPMI8226 myeloma viability, higher = more signal.
A short description of test [5]: JC-1 mitochondrial signal, unstimulated HepG2 cells – cell-based, JC-1 fluorescence, 24 h, 100 nL compound, profiling panel (AID 1167). Conditions: HepG2 mitochondrial potential, higher = more signal.
The nature of test [6]: JC-1 mitochondrial signal, unstimulated adipocytes – cell-based, JC-1 fluorescence, 3T3-L1 adipocytes, 24 h, 100 nL compound, profiling panel (AID 1168). The conditions noted are these: JC-1 mitochondrial fluorescence, higher = more signal, called active from +8 up or from −8 down.
The nature of test [7]: JC-1 mitochondrial signal, unstimulated myeloma cells – cell-based, JC-1 fluorescence, RPMI8226, 24 h, 100 nL compound, profiling panel (AID 1169). The conditions noted are these: JC-1 mitochondrial potential fluorescence, higher = more signal.
Test [8] can be described thus: JC-1 mitochondrial signal, unstimulated MM1S myeloma – cell-based, JC-1 fluorescence, 24 h, 100 nL compound, profiling panel (AID 1170). Conditions: MM1S mitochondrial potential, higher = more signal.
The nature of test [9]: resazurin metabolic signal in A549 cells – cell-based, resazurin fluorescence, 24 h, PK04 Diversity Set, profiling panel (AID 1171). Conditions: A549 viability, higher = more signal, called active from +8 up or from −8 down.
A short description of test [10]: resazurin metabolic signal in HepG2 cells – cell-based, resazurin fluorescence, 24 h, PK04 Diversity Set, profiling panel (AID 1172). Conditions: HepG2 viability, higher = more signal. A general note: Alamar Blue is a resazurin reagent that responds to reducing activity.
Test [11] can be described thus: budding yeast growth changes without added modifier – OD600, strain BY4716, 24 h, basal condition, primary screen (AID 1173). The conditions noted are these: S. cerevisiae BY4716 growth, OD600, 24 h; higher = more signal, called active from +8 up or from −8 down.
A short description of test [12]: viability profiling in MM1S myeloma cells – cell-based, resazurin fluorescence, basal, 24 h, PK04 Diversity Set, profiling panel (AID 1174). The conditions noted are these: higher = more signal, called active from +8 up or from −8 down.
Test [13] deals with Dihydroorotate dehydrogenase (quinone), mitochondrial (Plasmodium falciparum (isolate 3D7)) (UniProt Q08210). The experiment in a line: inhibition of P. falciparum DHODH – biochemical, C-terminal His tag, absorbance 600 nm, primary screen (AID 1175).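 Also: recombinant parasite enzyme with a five histidine tag at its C terminus.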 Conditions: PfDHODH enzyme, DCIP absorbance 600 nm; higher = more signal, called active from +8 up or from −8 down.
The nature of test [14]: growth modulation of vineyard yeast isolate – strain RM11-1a, OD600, basal, 24 h, primary screen (AID 1177).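 Also: cultures grown under basal conditions with no added stressor.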 Conditions: S. cerevisiae RM11-1a growth, OD600, 24 h; higher = more signal, called active from +8 up or from −8 down.
Test [15] is described as follows: growth of efflux-deficient E. coli DRC39 – strain DRC39, OD650, 24 h, E. coli filamentation inducers, primary screen (AID 1178).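 Also: growth measured as culture turbidity by optical density at 650 nm.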 The conditions noted are these: E. coli DRC39 acrAB, higher = more signal, called active from +8 up or from −8 down.
The nature of test [16]: growth of efflux-deficient E. coli DRC39 – strain DRC39, OD650, 48 h, E. coli filamentation inducers, primary screen (AID 1179).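 Also: screen aims at cell division blockers that make cells filament.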 The conditions noted are these: E. coli DRC39 delta-acrAB growth, higher = more signal, called active from +8 up or from −8 down.
Test [17] in a line: viability profiling in RPMI8226 myeloma cells – cell-based, resazurin fluorescence, basal, 24 h, PK04 Diversity Set, profiling panel (AID 1180).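 Also: RPMI8826 multiple myeloma cell line at 5000 cells per well.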 Conditions: higher = more signal.
Test [18] concerns the target E3 ubiquitin-protein ligase XIAP (Homo sapiens) (UniProt P98170). The experiment in a line: small molecules binding XIAP protein – biophysical, small-molecule microarray, fluorescence 635 nm, primary screen (AID 1181).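 Also: score merges 667 nm emission and signal to noise over triplicate slides.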 Conditions: higher = more signal.
Test [19] deals with XIP peptide (Xip251-270) binding. The experiment in a line: XIP fragment 251-270 binding compounds – biochemical, small-molecule microarray, fluorescence 635/667 nm, 0.1 µg/mL protein, primary screen (AID 1182). The conditions noted are these: fluorescent protein binding, 635 nm, higher = more signal, called active from +8 up or from −8 down.
Test [20] concerns XIP peptide (Xip251-270). The experiment in a line: compounds binding XIP fragment 251-270 – biochemical, small-molecule microarray, fluorescence 635/667 nm, 0.5 µg/mL protein, primary screen (AID 1183). The conditions noted are these: fluorescence 635 nm, higher = more signal.

E3 ubiquitin-protein ligase XIAP (Homo sapiens), sequence (P98170 whole entry, looked up, the tested form may be a part): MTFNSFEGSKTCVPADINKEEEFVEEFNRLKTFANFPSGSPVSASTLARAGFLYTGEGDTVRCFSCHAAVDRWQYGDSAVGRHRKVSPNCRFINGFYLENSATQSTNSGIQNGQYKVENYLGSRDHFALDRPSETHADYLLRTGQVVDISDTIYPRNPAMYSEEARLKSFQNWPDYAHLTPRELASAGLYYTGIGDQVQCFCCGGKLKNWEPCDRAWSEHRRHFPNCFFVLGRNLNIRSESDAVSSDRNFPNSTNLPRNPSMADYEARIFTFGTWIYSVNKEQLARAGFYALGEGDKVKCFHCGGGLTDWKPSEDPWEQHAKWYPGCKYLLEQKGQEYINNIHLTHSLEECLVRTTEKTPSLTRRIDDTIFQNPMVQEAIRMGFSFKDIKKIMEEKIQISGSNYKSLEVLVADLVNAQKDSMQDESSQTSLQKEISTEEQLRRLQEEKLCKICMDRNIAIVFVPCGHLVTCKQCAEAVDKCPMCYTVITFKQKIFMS
Dihydroorotate dehydrogenase (quinone), mitochondrial (Plasmodium falciparum (isolate 3D7)), sequence (Q08210 whole entry, looked up): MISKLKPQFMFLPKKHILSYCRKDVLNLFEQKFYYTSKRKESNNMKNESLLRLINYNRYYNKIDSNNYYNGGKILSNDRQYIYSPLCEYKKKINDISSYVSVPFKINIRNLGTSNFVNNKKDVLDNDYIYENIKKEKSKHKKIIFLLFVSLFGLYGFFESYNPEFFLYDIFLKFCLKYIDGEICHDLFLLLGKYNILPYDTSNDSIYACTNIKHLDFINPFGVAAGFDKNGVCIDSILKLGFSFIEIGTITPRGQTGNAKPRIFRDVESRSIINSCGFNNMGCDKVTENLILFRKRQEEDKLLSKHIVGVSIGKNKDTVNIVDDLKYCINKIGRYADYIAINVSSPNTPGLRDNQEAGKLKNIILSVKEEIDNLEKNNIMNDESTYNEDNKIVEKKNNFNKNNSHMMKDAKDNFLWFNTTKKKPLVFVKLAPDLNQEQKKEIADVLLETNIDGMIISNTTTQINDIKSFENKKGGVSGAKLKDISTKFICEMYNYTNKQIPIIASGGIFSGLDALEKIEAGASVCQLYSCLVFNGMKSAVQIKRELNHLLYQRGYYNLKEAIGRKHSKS

Regarding `NC(=O)N1C(=O)C2C(C1=O)C1C=C(c3ccc(CO)cc3)C2C(C2CC2)N1Cc1cc2c(cc1Br)OCO2` (stereo not given), the z-score is 1.32 in [1]; -0.282 in [2]; -0.767 in [3]; -1.11 in [4]; 1.26 in test [5]; 1.44 (inactive) in [6]. Also, the z-score in test [7] was -0.3; in test [8], 0.463; in [9], 0.761 (inactive); in test [10], 0.627; in test [11] it was -3.17 (inactive); in test [12] it was 0.814 (inactive). Besides, the z-score in test [14] was -1.02 (inactive); in test [15], 1.36 (inactive); in test [16] it was 0.422 (inactive); in test [17] it was 0.298. Besides, the composite z-score is -0.692 (inactive) in [13], -0.143 in [18], 1.06 (inactive) in test [19] and -0.673 in [20].
For the molecule `O=C(O)[C@H]1C[C@H]2C(=O)N[C@@H](Cc3ccccc3)C(=O)N2[C@H]1c1ccc(O)cc1`, the z-score in test [1] was 0.691; in test [2], -0.142; in test [3] it was 0.41; in [4] it was 0.0405; in [5], 1.29; in test [6] it was -0.176 (inactive). For the same molecule, the z-score in test [7] is -0.865; in test [8] it was -0.269; in test [9], 0.715 (inactive); in test [10] it was 0.833; in [11] it was -0.145 (inactive); in test [12] it was 0.635 (inactive). Further, the z-score in test [14] is -0.44 (inactive); in test [15], 0.431 (inactive); in [16], 0.361 (inactive); in test [17], 1.04. Further, the composite z-score was -0.426 (inactive) in [13], 0.117 in [18], 0.3 (inactive) in [19] and 0.923 in [20].
With `C=C(C1=CCN(S(=O)(=O)c2ccc(C)cc2)C1)[C@@H](OC(C)=O)[C@@H]1CCCN1S(=O)(=O)c1ccccc1[N+](=O)[O-]`, the z-score in test [1] is 1.9; in test [2], -3.37; in test [3], -3.21; in test [4] it was -4.14; in test [5], 1.04; in test [6], 0.496 (inactive). Also, the z-score in test [7] was -1.21; in test [8], -2.86; in test [9], 0.0974 (inactive); in test [10] it was 0.174; in [11] it was -0.372 (inactive); in [12] it was -7.03 (inactive). Besides, the z-score is 1.39 (inactive) in [14], 2.93 (inactive) in [15], 1.38 (inactive) in [16] and -4.54 in [17]. Further, the composite z-score in test [13] was 1 (inactive); in test [18] it was -0.301; in [19] it was 0.698 (inactive); in test [20] it was -0.737.
In the case of `COCCOC(=O)N1C(=O)[C@@]2(c3cc(C#CC4(O)CCCCCC4)ccc31)[C@H](c1ccc(O)cc1)N1[C@H](c3ccccc3)[C@H](c3ccccc3)OC(=O)[C@H]1[C@@H]2C(N)=O`, the z-score was 1.46 in test [1]; 0.638 in test [2]; -2.22 in [3]; -4.23 in [4]; -1.6 in test [5]; -0.385 (inactive) in [6]. The z-score in test [7] was -0.735; in test [8], 0.246; in test [9], 0.928 (inactive); in [10] it was 0.228; in test [11], -1.38 (inactive); in [12], 0.951 (inactive). The z-score in test [14] was -0.95 (inactive); in test [15], 0.158 (inactive); in [16], 0.155 (inactive); in test [17], 0.778. In addition, the composite z-score in test [13] was 0.194 (inactive); in [18], 0.166; in [19] it was 1.84 (inactive); in [20], 0.821.
As for `COc1ccc([Si](C)(C)[C@H]2[C@H](CC(=O)N(CCO)Cc3ccccc3)O[C@@]3(C(=O)N(Cc4ccc(N5CCC5=O)cc4)c4ccccc43)[C@@H]2C)cc1`, the z-score in test [1] was 0.816; in test [2], -0.861; in test [3], -1.22; in [4] it was -3.56; in test [5] it was 0.197; in [6] it was 1.44 (inactive). For the same molecule, the z-score in [7] was -0.995; in [8], 0.233; in test [9], -1.1 (inactive); in test [10], 0.0408; in test [11], -0.344 (inactive); in test [12] it was -1.3 (inactive). The z-score in test [14] was 1.73 (inactive); in test [15], 1.61 (inactive); in [16] it was 1.46 (inactive); in test [17], -1.97. The composite z-score in test [13] is -0.983 (inactive); in test [18], -0.0948; in test [19] it was 2.44 (inactive); in test [20] it was 0.365.
Consider `COc1ccc([Si](C)(C)[C@@H]2[C@@H](CCn3cc([C@H](O)c4ccccc4)nn3)O[C@]3(C(=O)N(C)c4c(Br)cc(C)cc43)[C@H]2C)cc1`, for which the z-score is 1.49 in test [1]; -4.5 in [2]; -2.72 in test [3]; -4.42 in [4]; -1.11 in [5]; 2.39 (inactive) in test [6]. Further, the z-score in test [7] is -1.06; in test [8], -1.2; in test [9], -2.49 (inactive); in test [10] it was -3.66; in test [11] it was -1.39 (inactive); in [12], -8.35 (active). Besides, the z-score in [14] was -2.42 (inactive); in test [15] it was 2.5 (inactive); in test [16], 2.83 (inactive); in test [17] it was -6.23. Moreover, the composite z-score in test [13] was -0.973 (inactive); in [18], 0.382; in [19], 0.512 (inactive); in [20], 0.202.
For the molecule `CCCNC(=O)[C@@]1(Sc2ccc(C)cc2)CC(=O)N(Cc2cc(C(F)(F)F)cc(C(F)(F)F)c2)[C@@H]1c1ccc(CO)cc1I`, the z-score in [1] is 0.66; in [2] it was 1.28; in test [3] it was -2.53; in [4] it was -1.3; in test [5], 0.848; in test [6], 1.18 (inactive). For the same molecule, the z-score in test [7] was -0.649; in test [8] it was -1.24; in [9], 0.0086 (inactive); in test [10], 1.05; in test [11], -5.79 (inactive); in test [12], -1.68 (inactive). The z-score is -5 (inactive) in test [14], 0.961 (inactive) in [15], 1.4 (inactive) in test [16] and -1.55 in test [17]. In addition, the composite z-score is -0.684 (inactive) in test [13], -0.0925 in test [18], 0.459 (inactive) in [19] and 0.816 in [20].
For `C=CC[C@@H](OC(=O)Nc1ccc(SC)cc1)c1ccc(OCCO)cc1`, the z-score was 0.344 in test [1]; -0.0505 in test [2]; -0.2 in test [3]; 0.0111 in test [4]; -2.22 in test [5]; 0.812 (inactive) in [6]. Besides, the z-score in [7] was 0.561; in [8], -0.774; in test [9], 0.364 (inactive); in test [10], 0.537; in [11], -5.16 (inactive); in test [12] it was 0.822 (inactive). The z-score is -0.0086 (inactive) in test [14], 1.28 (inactive) in test [15], 0.899 (inactive) in [16] and 0.301 in [17]. The composite z-score is -1.13 (inactive) in test [13], -0.0773 in test [18], 1.08 (inactive) in [19] and -0.689 in test [20].

(Values after PubChem BioAssay.)
